Laboratory results taken from the supplement of paper PMC10849652.
Of roughly 7,900 targets only a part is listed; those with a hit were picked by preference. About 0.6% of all pairs of compound and target were hits.

Key:
Test in all cases: log2 fold change, soluble protein after heating vs DMSO (PISA); higher = thermal stabilisation; K562 cells, 10 uM, 30 min; active = over 0.2 and 3.5 SD of the protein, either way, in both replicates (recomputed)
[1] = compound: CC1=C(C=C(C=C1)NC(=O)C2=CC(=CC=C2)C(C)(C)C#N)NC3=CC4=C(C=C3)N=CN(C4=O)C
Summary of the method: (§1)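 Values are thermal stability changes relative to control samples and are taken from duplicates. They are stated as log2 fold changes. Before quantification by TMTpro 16plex LC-MS/MS with equalised channel sums, K562 cells at 2×10^6 cells/mL were treated with 10 μM compound for 30 min, heated in aliquots for 3 min across 48°C-58°C, pooled, extracted in PBS with 0.5% NP-40 at 4°C, and centrifuged at 21,000xg for 90 min to give the soluble supernatant.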

[2] = compound: CC1=C(C=C(C=C1)NC(=O)C2=CC(=CC=C2)N(C)C)NC(=O)C3=CC=C(C=C3)O
Summary of the method: as §1

[3] = compound: CC1=CC=C(C=C1)SC2=C3C=C(SC3=CN=C2)C(=O)N
Summary of the method: as §1

[4] = compound: CC1=NC(=CC=C1)C2=C(N=C(N2)C(C)(C)C)C3=CC4=NC=CN=C4C=C3
Summary of the method: as §1

Nexturastat A = compound: CCCCN(Cc1ccc(C(=O)NO)cc1)C(=O)Nc1ccccc1 [Nexturastat A]
Summary of the method: as §1

vemurafenib = compound: CCCS(=O)(=O)Nc1ccc(F)c(C(=O)c2c[nH]c3ncc(-c4ccc(Cl)cc4)cc23)c1F [vemurafenib]
Summary of the method: as §1

[5] = compound: CCCS(=O)(=O)Nc1ccc(F)c(C(=O)c2c[nH]c3ncc(Cl)cc23)c1F
Summary of the method: as §1

[6] = compound: CCCc1cc(C)[nH]c(=O)c1CNC(=O)c1cc(-c2ccnc(N3CCN(C)CC3)c2)cc2c1cnn2C(C)C
Summary of the method: as §1

givinostat = compound: CCN(CC)Cc1ccc2cc(COC(=O)Nc3ccc(C(=O)NO)cc3)ccc2c1 [givinostat]
Summary of the method: as §1

barasertib = compound: CCN(CCCOc1ccc2c(Nc3cc(CC(=O)Nc4cccc(F)c4)[nH]n3)ncnc2c1)CCOP(=O)(O)O [barasertib]
Summary of the method: as §1

[7] = compound: CC[C@@H]1C(=O)N(C)c2cnc(Nc3ccc(C(=O)NC4CCN(C)CC4)cc3OC)nc2N1C1CCCC1
Summary of the method: as §1

volasertib = compound: CC[C@@H]1C(=O)N(C)c2cnc(Nc3ccc(C(=O)N[C@H]4CC[C@H](N5CCN(CC6CC6)CC5)CC4)cc3OC)nc2N1C(C)C [volasertib]
Summary of the method: as §1

epoxomicin = compound: CC[C@H](C)[C@@H](C(=O)N[C@@H]([C@@H](C)O)C(=O)N[C@@H](CC(C)C)C(=O)[C@]1(CO1)C)NC(=O)[C@H]([C@@H](C)CC)N(C)C(=O)C [epoxomicin]
Summary of the method: as §1

[8] = compound: CCn1c(C(=O)N(C2CC2)C2CC2)cc2c3c(ncn3C)c(Nc3cc(C)n(C)n3)nc21
Summary of the method: as §1

[9] = compound: CCn1cc(-c2ccnc3[nH]c(-c4cccc(CN(C)C)c4)cc23)c(-c2ccc(NC(=O)N(C)C)cc2)n1
Summary of the method: as §1

[10] = compound: CN(C)CC(=O)Nc1ccc2[nH]c(=O)c3ccccc3c2c1
Summary of the method: as §1

rosiglitazone = compound: CN(CCOC1=CC=C(C=C1)C[C@H]2C(=O)NC(=O)S2)C3=CC=CC=N3 (racemic) [rosiglitazone]
Summary of the method: as §1

[11] = compound: CN1C2=C(C3=C1C(=O)N(N=C3)CC4=CC(=CC=C4)N)SC(=C2)S(=O)C
Summary of the method: as §1

[12] = compound: CN1CCC(CNc2ccc3ncc(-c4cccc(OC(F)(F)F)c4)n3n2)CC1
Summary of the method: as §1

[13] = compound: CC[C@H](C)N1C=C(C2=C(C=C(C=C21)C3=CN=C(C=C3)N4CCNCC4)C(=O)NCC5=C(C=C(NC5=O)C)C)C
Summary of the method: as §1

Measured: log2 fold change

CDK8 (UniProt P49336)
Sequence of UniProt P49336 (P49336 whole entry, looked up): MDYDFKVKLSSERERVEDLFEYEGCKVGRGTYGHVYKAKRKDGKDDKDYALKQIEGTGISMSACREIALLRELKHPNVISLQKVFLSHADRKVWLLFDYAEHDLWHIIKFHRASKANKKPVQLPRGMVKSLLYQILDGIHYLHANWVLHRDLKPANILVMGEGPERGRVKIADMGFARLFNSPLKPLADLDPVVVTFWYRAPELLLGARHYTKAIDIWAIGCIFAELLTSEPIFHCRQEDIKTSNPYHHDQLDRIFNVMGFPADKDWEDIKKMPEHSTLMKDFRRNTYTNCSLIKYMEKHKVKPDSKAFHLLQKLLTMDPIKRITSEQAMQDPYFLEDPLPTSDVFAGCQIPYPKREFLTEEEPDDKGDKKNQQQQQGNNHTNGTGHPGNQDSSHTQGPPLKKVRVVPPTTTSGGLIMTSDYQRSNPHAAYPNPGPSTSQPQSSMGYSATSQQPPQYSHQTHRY
inactive: [1] 0.002 | [2] -0.005 | [3] 0.322 | [4] 0.064 | Nexturastat A -0.125 | vemurafenib 0.041 | [5] 0.044 | [6] -0.081 | givinostat 0.02 | barasertib -0.343 | [7] 0.096 | volasertib -0.039 | epoxomicin -0.098 | [8] 0.027 | [9] -0.236 | [10] -0.044 | rosiglitazone -0.02 | [11] -0.025 | [12] 0.356

CRYM-AS1 (UniProt A6NIL9)
inactive: [1] 0.239 | [2] -0.066 | [4] -0.224 | Nexturastat A 0.332 | vemurafenib 0.161 | [6] -0.049 | givinostat 0.189 | barasertib -0.036 | [7] -0.04 | [13] 0.233 | epoxomicin -0.107 | [8] 0.104 | [9] -0.029 | [10] 0.089 | rosiglitazone -0.068 | [11] 0.04
active: [12] -0.714

C9orf72 (UniProt Q96LT7)
Sequence of UniProt Q96LT7 (Q96LT7 whole entry, looked up): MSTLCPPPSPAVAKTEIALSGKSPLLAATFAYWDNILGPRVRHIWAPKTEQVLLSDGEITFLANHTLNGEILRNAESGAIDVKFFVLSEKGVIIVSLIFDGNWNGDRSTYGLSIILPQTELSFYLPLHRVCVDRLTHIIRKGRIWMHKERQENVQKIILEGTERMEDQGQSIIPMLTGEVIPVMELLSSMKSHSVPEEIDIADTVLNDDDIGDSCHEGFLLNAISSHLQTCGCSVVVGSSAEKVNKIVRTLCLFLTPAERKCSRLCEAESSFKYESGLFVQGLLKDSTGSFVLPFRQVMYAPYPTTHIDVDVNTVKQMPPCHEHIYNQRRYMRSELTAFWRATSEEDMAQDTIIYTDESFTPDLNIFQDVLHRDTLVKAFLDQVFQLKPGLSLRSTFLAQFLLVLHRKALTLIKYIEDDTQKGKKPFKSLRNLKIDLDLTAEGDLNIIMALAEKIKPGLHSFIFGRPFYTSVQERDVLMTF
inactive: [1] 0.108 | [2] -0.009 | [3] 0.027 | [4] -0.014 | Nexturastat A -0.102 | vemurafenib -0.139 | [5] -0.038 | [6] 0.007 | givinostat -0.022 | barasertib 0.042 | volasertib -0.089 | [13] 0.062 | epoxomicin -0.008 | [8] 0.003 | [9] 0.226 | [10] 0.075 | rosiglitazone -0.033 | [11] -0.094 | [12] 0.209

CASP10 isoform 4 (UniProt Q92851)
Sequence of UniProt Q92851 (Q92851 whole entry, looked up): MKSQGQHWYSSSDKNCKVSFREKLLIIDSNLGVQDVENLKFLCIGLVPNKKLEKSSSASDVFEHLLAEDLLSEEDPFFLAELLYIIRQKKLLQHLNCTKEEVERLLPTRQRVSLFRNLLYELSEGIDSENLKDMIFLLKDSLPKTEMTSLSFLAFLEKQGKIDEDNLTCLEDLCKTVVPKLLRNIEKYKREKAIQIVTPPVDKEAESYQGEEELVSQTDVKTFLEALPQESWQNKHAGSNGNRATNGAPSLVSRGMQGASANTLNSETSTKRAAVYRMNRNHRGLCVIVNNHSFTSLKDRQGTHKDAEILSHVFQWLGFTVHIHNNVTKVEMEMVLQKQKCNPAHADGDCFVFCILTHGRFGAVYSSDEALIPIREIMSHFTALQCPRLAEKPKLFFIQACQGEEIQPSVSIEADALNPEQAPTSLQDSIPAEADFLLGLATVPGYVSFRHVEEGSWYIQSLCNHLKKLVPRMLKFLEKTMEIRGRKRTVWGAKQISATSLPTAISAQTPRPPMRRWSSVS
active: volasertib -0.582
inactive: [1] 0.015 | [2] 0.026 | [3] 0.085 | [4] 0 | Nexturastat A 0.125 | vemurafenib -0.015 | [5] 0.014 | [6] 0.034 | barasertib 0.121 | [7] -0.091 | [13] 0.015 | epoxomicin 0.004 | [9] 0.121 | [10] -0.016 | rosiglitazone -0.093 | [11] 0.023 | [12] -0.331

CHAF1A (UniProt Q13111)
Sequence of UniProt Q13111 (Q13111 whole entry, looked up): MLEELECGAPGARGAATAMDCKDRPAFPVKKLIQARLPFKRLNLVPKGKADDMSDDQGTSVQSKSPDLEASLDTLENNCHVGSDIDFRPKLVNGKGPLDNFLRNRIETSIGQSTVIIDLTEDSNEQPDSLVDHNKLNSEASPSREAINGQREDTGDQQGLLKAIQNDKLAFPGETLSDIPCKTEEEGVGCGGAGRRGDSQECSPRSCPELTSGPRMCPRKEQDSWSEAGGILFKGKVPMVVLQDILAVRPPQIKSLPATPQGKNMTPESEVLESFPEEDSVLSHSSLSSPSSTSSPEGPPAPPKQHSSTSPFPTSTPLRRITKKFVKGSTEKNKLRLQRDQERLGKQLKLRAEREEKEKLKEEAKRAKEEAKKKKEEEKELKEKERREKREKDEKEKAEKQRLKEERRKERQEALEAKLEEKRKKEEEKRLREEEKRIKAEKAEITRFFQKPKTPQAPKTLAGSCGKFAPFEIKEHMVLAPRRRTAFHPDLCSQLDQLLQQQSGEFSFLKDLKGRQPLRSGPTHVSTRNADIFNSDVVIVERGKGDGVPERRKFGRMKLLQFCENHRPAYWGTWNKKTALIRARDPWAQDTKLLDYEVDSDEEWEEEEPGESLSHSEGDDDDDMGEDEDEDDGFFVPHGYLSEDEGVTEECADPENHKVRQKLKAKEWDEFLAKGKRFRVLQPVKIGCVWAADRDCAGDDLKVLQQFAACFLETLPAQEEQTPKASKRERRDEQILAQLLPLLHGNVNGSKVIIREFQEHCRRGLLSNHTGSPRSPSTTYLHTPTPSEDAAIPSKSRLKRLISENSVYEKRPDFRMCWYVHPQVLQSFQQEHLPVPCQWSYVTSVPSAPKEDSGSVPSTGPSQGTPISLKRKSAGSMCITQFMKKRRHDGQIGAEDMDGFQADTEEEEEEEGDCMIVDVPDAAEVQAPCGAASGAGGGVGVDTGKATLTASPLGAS
inactive: [1] 0.035 | [2] -0.054 | [3] 0.087 | [4] -0.116 | Nexturastat A 0.088 | [5] 0.026 | [6] -0.097 | givinostat 0.149 | barasertib 0.107 | [7] 0.025 | volasertib -0.021 | [13] 0.036 | epoxomicin -0.039 | [8] -0.078 | [9] 0.064 | rosiglitazone -0.018 | [11] 0.158 | [12] 0.051

CDK17 isoform 2 (UniProt Q00537)
Sequence of UniProt Q00537 (Q00537 whole entry, looked up): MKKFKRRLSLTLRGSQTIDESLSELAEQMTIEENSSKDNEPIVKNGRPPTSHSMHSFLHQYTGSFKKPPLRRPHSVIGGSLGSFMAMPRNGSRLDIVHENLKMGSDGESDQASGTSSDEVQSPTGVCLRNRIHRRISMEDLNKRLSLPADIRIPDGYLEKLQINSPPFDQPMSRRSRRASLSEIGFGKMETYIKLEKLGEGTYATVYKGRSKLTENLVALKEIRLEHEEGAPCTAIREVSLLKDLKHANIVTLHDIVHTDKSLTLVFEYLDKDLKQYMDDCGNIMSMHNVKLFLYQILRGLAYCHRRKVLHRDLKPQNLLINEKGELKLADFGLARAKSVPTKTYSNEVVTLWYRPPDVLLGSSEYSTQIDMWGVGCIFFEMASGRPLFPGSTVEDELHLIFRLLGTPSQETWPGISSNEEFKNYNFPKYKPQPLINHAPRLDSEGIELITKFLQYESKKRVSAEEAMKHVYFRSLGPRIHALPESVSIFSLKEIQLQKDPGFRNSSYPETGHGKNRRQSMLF
inactive: [1] 0.105 | [3] 0.061 | [4] -0.051 | Nexturastat A 0.172 | vemurafenib -0.098 | [5] -0.085 | [6] 0.042 | givinostat 0.003 | barasertib 0.055 | [7] -0.153 | volasertib -0.079 | epoxomicin 0.07 | [8] 0.032 | [9] -0.012 | [10] 0.046 | rosiglitazone 0.038 | [11] 0.022 | [12] 0.051

C15orf41 (UniProt Q9Y2V0)
Sequence of UniProt Q9Y2V0 (Q9Y2V0 whole entry, looked up): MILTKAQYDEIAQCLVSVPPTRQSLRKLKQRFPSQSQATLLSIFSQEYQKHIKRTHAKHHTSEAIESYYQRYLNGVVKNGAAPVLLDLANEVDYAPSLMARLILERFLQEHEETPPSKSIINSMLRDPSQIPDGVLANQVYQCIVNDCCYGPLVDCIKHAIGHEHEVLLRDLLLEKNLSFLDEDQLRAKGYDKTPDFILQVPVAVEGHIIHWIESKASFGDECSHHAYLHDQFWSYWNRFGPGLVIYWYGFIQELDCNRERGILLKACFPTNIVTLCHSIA
active: [9] -0.333
inactive: [1] 0.022 | [2] -0.026 | [3] -0.017 | [4] -0.002 | Nexturastat A -0.006 | vemurafenib 0.015 | [5] 0.032 | givinostat -0.012 | [7] -0.04 | volasertib -0.188 | epoxomicin -0.165 | [8] -0.023 | [10] -0.022 | [11] 0.019 | [12] 0.001

CDK19 (UniProt Q9BWU1)
Sequence of UniProt Q9BWU1 (Q9BWU1 whole entry, looked up): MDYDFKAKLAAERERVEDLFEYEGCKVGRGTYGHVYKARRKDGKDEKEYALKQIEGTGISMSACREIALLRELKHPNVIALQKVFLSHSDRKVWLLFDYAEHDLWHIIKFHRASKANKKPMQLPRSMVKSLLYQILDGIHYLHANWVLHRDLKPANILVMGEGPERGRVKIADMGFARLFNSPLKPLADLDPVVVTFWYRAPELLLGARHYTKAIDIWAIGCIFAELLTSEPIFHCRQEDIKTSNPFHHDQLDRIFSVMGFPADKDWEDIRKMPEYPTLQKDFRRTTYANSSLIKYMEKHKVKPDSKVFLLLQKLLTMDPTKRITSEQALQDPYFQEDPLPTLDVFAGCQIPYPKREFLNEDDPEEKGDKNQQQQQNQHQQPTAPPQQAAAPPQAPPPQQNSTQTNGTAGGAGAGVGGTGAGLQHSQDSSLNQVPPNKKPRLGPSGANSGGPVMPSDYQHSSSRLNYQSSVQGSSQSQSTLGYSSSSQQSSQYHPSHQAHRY
inactive: [1] -0.032 | [2] 0.212 | [3] 0.246 | Nexturastat A -0.039 | vemurafenib 0.057 | [5] -0.026 | [6] -0.109 | givinostat -0.133 | [7] 0.016 | volasertib -0.064 | [13] 0.069 | epoxomicin -0.114 | [8] 0.038 | [9] -0.1 | [10] -0.068 | [11] 0.003 | [12] 0.456

CFAP36 isoform 2 (UniProt Q96G28)
Sequence of UniProt Q96G28 (Q96G28 whole entry, looked up): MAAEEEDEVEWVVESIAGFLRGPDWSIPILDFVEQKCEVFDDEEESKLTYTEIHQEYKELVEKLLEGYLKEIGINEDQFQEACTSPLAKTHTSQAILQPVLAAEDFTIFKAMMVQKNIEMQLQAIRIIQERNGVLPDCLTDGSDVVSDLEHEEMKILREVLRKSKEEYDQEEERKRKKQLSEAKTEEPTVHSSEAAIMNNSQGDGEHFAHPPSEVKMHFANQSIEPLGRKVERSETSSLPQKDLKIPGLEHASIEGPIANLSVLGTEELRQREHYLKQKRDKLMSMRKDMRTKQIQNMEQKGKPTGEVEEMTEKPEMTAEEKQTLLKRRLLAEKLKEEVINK
inactive: [1] 0.005 | [2] 0.024 | [3] 0.054 | [4] 0.066 | Nexturastat A 0.023 | vemurafenib -0.041 | [5] 0.012 | [6] -0.061 | givinostat -0.003 | barasertib 0.03 | [7] -0.159 | epoxomicin -0.017 | [8] 0.077 | [9] 0.048 | [10] 0.005 | rosiglitazone 0.06 | [11] 0.051 | [12] -0.049
active: volasertib -0.433
